# From ChEMBL document CHEMBL3988442, “University of Dundee, Small-Polar-MMV Screening Library” (2021)
# For some of these results: Potency and affinity values are given separately.
# How the values were obtained:
# Parameters in all cases: scale not given: direction of the effect not stated beside the values
# [1] = target: Protein translocase subunit SecA (Escherichia coli (strain K12)) (UniProt P10408); experiment: Assay to Identify E. coli SecA ATPase Inhibitors; type: functional; details: 30 µM
# Protein translocase subunit SecA (Escherichia coli (strain K12)), sequence (P10408 whole entry): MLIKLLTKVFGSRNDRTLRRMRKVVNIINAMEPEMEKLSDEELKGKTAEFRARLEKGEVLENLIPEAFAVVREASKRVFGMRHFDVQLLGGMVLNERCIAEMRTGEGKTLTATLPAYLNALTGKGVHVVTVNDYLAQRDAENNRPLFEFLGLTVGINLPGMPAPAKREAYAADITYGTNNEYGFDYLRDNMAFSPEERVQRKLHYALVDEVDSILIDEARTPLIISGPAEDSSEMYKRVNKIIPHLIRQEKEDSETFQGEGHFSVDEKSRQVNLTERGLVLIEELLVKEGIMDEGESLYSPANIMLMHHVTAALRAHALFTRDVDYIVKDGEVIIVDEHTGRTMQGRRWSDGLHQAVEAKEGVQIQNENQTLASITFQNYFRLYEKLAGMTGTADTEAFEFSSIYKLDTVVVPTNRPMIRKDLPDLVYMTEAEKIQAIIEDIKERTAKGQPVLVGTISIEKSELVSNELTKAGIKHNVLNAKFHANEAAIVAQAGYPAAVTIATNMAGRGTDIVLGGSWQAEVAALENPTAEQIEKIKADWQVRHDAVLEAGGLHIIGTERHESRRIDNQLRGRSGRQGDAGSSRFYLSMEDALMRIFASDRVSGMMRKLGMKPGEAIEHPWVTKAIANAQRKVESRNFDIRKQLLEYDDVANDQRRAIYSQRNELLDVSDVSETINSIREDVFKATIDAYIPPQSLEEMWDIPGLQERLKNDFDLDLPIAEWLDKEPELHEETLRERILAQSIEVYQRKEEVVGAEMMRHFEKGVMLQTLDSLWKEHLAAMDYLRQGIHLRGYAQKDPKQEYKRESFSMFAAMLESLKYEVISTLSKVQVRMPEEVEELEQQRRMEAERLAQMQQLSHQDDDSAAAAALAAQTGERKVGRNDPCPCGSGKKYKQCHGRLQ
# [2] = target: T1, Ubiquitin-activating enzyme e1, putative (Leishmania donovani (strain BPK282A1)) (UniProt E9BSI1); experiment: Leishmania donovani Ubiquitin Activating Enzyme (LdE1); type: functional; details: 30 µM
# T1 sequence (whole entry): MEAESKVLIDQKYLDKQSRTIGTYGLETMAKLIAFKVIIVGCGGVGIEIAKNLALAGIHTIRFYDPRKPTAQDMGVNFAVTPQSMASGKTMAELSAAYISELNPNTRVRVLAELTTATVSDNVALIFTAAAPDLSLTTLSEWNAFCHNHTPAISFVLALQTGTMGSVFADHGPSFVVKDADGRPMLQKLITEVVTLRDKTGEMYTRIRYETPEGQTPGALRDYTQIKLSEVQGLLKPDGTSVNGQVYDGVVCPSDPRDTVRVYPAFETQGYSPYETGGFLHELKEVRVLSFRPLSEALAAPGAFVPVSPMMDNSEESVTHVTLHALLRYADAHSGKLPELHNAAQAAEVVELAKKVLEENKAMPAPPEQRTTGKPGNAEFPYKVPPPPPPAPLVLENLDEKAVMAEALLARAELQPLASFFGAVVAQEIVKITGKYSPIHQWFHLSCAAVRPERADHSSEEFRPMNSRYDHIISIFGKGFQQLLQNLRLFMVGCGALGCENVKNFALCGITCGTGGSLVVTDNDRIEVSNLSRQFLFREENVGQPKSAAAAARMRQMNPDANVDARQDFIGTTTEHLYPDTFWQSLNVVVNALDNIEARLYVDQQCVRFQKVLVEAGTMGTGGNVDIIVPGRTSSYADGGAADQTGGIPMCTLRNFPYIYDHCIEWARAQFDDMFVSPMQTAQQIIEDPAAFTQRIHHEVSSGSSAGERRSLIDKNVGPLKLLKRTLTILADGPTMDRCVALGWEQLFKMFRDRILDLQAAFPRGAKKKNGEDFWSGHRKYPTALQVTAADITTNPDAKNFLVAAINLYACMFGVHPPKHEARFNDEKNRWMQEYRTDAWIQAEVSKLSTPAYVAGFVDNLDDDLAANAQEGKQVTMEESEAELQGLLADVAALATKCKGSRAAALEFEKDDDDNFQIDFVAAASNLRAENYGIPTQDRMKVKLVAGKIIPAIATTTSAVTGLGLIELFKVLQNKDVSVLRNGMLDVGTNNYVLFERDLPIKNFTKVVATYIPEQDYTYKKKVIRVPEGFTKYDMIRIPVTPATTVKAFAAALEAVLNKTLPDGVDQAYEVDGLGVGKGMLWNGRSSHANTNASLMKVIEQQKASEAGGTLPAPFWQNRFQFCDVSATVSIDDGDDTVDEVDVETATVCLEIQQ
# [3] = target: AMP-activated protein kinase, AMPK (Homo sapiens) (UniProt P54646+O43741+P54619+Q9UGJ0+Q9Y478+Q13131+Q9UGI9); experiment: AMP-dependent Kinase enzyme assay. An in vitro enzyme assay that detects ADP turnover that is directly proportional to AMPK activity. This uses naive AMPK that is activated during the assay with MK-8722; type: functional; details: 30 µM
# [4] = target: Sialic acid-binding Ig-like lectin 9 (Homo sapiens) (UniProt Q9Y336); experiment: Hs-Siglec9 ALPHAscreen SOP 20170721; details: 10 µM
# Sialic acid-binding Ig-like lectin 9 (Homo sapiens), sequence (Q9Y336 whole entry): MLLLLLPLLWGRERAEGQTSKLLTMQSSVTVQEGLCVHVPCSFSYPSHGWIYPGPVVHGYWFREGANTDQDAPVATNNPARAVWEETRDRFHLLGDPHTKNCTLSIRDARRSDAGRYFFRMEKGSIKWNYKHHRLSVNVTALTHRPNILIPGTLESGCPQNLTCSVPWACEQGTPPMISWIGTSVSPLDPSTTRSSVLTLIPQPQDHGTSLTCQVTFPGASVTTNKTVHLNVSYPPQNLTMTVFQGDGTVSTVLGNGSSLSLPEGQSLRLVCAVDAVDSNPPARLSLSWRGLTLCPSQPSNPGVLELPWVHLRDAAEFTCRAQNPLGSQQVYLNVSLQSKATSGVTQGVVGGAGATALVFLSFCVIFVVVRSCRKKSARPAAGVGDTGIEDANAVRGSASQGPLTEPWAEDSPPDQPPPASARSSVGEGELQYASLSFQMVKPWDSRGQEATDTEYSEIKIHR
# Trypanosoma cruzi = experiment: Trypanosoma cruzi phosphomannomutase and mannose-1-phosphate guanylyltransferase assay; type: functional; details: 10 µM
# [5] = target: T2, Arginase-2, mitochondrial (Homo sapiens) (UniProt P78540); experiment: in vitro enzyme assay to detect the production of urea directly proportional to the activity of Arginase II; type: functional; details: 33.3 µM; note: in the data most compounds retested in dose-response had high values
# T2 sequence (whole entry): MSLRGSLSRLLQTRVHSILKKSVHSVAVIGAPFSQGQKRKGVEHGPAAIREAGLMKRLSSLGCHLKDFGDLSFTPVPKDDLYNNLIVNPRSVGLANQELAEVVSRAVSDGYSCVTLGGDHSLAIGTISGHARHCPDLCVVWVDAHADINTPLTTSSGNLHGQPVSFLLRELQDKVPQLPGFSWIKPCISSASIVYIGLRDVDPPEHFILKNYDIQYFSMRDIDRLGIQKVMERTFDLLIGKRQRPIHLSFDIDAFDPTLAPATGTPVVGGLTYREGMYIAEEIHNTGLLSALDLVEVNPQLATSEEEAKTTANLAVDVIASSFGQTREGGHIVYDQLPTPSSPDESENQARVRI
# [6] = target: T3, Proteasome subunit beta (Trypanosoma cruzi) (UniProt O96673); experiment: Trypanosoma cruzi proteasome chymotrypsin-like activity (TcProtChymo) assay.; note: in the data most compounds retested in dose-response had high values; type: functional; details: 9.37 µM
# T3 sequence (whole entry): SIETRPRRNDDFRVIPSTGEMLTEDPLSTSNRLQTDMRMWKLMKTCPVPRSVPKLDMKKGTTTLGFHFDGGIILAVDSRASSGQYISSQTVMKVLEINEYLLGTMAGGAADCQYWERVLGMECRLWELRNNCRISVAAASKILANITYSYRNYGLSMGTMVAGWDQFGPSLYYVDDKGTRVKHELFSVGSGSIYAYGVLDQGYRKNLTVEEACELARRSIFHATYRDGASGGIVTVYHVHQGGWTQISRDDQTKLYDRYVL
# Homo sapiens = organism: Homo sapiens; experiment: To identify inhibition of the IFN signalling (Jak-Stat) pathway via expression of an eGFP reporter gene under the control of an IFN-stimulated response element (ISRE) containing MxA promoter.; type: functional; details: 30 µM
# [7] = target: T4, Tyrosyl-tRNA synthetase, putative (Trypanosoma cruzi (strain CL Brener)) (UniProt Q4DSP6); experiment: Trypanosoma cruzi tyrosyl tRNA synthetase (TcYRS) _High Tyrosine SOP; type: functional; details: 30 µM; note: in the data most compounds retested in dose-response had high values
# T4 sequence (whole entry): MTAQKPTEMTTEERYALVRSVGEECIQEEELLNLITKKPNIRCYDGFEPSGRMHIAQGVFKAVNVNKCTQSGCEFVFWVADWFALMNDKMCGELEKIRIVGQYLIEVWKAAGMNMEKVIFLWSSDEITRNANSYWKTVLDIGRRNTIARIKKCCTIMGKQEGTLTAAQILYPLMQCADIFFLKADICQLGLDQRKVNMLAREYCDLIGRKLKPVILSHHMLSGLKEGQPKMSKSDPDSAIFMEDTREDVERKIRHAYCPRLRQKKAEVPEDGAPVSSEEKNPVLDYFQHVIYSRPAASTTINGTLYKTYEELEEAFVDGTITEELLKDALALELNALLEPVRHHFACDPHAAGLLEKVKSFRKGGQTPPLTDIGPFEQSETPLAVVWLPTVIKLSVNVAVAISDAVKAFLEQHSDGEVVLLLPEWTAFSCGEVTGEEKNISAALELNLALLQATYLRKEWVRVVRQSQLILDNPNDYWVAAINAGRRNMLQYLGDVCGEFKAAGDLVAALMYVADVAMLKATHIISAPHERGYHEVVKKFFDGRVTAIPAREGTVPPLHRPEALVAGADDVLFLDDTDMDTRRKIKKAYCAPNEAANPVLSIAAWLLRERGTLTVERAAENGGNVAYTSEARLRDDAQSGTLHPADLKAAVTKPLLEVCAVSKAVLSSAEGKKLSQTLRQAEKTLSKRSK
# [8] = target: T4, Tyrosyl-tRNA synthetase, putative (Trypanosoma cruzi (strain CL Brener)); experiment: Trypanosoma cruzi tyrosyl tRNA synthetase (TcYRS) SOP; type: functional; details: 30 µM
# [9] = target: Chromo domain-containing protein 1 (Saccharomyces cerevisiae (strain ATCC 204508 / S288c) (Baker's yeast)) (UniProt P32657); experiment: ScCHD-1 Enzyme Inhibition Assay; type: functional; details: 30 µM; note: in the data most compounds retested in dose-response had high values
# Chromo domain-containing protein 1 (Saccharomyces cerevisiae (strain ATCC 204508 / S288c) (Baker's yeast)), sequence (P32657 whole entry, the tested form may be a part): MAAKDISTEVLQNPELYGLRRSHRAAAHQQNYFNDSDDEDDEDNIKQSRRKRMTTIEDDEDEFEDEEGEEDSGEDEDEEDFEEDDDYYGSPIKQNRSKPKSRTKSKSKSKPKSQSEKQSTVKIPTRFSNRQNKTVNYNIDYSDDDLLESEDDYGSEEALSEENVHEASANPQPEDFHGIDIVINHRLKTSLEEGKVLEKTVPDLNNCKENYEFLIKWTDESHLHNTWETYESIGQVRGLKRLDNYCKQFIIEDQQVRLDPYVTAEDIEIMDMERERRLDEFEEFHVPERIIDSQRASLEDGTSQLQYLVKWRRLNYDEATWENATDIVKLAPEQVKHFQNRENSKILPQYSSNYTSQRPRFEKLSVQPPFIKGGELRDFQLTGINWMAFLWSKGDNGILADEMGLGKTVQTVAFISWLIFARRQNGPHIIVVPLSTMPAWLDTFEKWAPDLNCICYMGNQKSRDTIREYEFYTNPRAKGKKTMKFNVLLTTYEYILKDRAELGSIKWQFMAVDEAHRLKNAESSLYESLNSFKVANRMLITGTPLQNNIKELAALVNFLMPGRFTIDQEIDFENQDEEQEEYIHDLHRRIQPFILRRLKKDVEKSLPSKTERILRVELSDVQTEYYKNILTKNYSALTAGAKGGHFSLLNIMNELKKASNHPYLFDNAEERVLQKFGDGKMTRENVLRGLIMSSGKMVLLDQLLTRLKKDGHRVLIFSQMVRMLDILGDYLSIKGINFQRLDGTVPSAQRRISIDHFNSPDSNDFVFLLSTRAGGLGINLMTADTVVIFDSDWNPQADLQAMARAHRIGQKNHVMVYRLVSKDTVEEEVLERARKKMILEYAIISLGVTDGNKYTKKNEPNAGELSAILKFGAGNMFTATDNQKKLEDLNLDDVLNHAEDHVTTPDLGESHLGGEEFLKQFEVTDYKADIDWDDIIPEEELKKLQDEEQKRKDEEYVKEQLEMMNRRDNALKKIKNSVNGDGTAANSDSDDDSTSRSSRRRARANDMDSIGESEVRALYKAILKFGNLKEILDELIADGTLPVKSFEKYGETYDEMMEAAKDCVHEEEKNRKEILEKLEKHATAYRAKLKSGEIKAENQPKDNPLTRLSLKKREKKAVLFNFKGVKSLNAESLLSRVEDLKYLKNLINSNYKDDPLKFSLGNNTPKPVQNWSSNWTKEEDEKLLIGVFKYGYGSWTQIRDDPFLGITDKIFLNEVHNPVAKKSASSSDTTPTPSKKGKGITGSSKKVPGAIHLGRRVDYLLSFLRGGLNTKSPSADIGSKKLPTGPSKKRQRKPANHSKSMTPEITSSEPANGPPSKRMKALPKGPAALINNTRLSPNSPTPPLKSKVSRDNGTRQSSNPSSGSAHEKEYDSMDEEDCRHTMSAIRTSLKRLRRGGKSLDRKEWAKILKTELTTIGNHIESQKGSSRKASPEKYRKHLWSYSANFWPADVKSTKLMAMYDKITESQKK
Structure (SMILES),Percent Effect [1],Percent Effect [2],Percent Effect [3],Percent Effect [4],Percent Effect (Trypanosoma cruzi),Percent Effect [5],Percent Effect [6],Percent Effect (Homo sapiens),Percent Effect [7],Percent Effect [8],Percent Effect [9]
Cc1nc(C)n(CC2CCCN2Cc2cc(C)on2)n1 (stereo unspecified),-7.09%,5.2%,-68.4%,-5.71%,-2.06%,3.58%,12.2%,19.8%,0%,7.06%,-23.5%
Cc1nnc(NC(=O)CN(C)CC2CCCN2c2cccnn2)s1 (stereo unspecified),-6.6%,-2.7%,-10.9%,17.7%,-1.56%,-1.67%,17.3%,17.7%,5.94%,1.22%,0.656%
CCOc1cccc(NS(=O)(=O)c2cc(C)c(C(=O)O)s2)c1,-6.74%,8.11%,-13.3%,45.6%,7.72%,19.1%,6.27%,-0.127%,-10.8%,-3.7%,-13.9%
CC(O)CN1CCN(C(=O)c2ccn(-c3cccc(Cl)c3)n2)CC1 (stereo unspecified),-5.56%,-2.6%,12.7%,-7.86%,-6.93%,1.07%,1.18%,26.4%,-1.94%,-9.76%,-1.68%
Cc1cc(N2CCN(CCO)CC2)nc(-c2ccncc2)n1,-0.472%,5.26%,0.962%,-2.69%,-0.876%,-8.28%,21.6%,-0.921%,7.45%,7.79%,-4.96%
COc1cccc(CN(C)C(=O)CSc2ccc3c(c2)OCCO3)c1,-7.29%,-10.5%,15.3%,0.77%,-0.876%,-2.37%,6.62%,6.47%,-4.25%,-15.6%,0.365%
NC(=O)C1CCCN(C(=O)c2cnc3c(cnn3C3CCCC3)c2)C1 (stereo unspecified),-8.82%,15.2%,-8.15%,18.9%,12.8%,-3.04%,3.19%,19.3%,6.4%,24.1%,-11.1%
CCc1cnc(CNc2ccc(C(=O)N3CCCC(C)C3)cc2C)o1 (stereo unspecified),-1.36%,-5.2%,6.76%,-0.151%,-0.936%,-1.78%,8.78%,25.1%,-0.971%,0%,-5.54%
CC(O)CN1CCN(C(=O)c2ccc3c(c2)COC3)CC1 (stereo unspecified),-5%,10.1%,-4.14%,3.8%,6.14%,-4.18%,3.19%,-12.6%,4.43%,16.5%,-13.8%
COc1cc(NC(=O)c2cc(C)sc2C)c(C(=O)N(C)C)cc1OC,0.25%,7.79%,-2.17%,6.61%,4.42%,-37.2%,19.1%,-8.35%,4.3%,13.6%,-1.78%
N#Cc1ccc(CNCC(C(=O)N2CCOCC2)c2ccccc2)cc1 (stereo unspecified),-2.65%,10.4%,-4.88%,7.63%,2.06%,-75.9%,4.16%,-2.22%,4.3%,13.6%,-3.12%
